The structures appear in SMILES notation. The whole screen tested about 1,200 compounds, of which about 480 (40%) were called active. Inconclusive results (about 29%) are left out. This is one part of the list. Unmarked numbers belong to inactive results. Calls come from the whole dose curve; as a rule, active = well fitted inhibition curve with a large enough effect; inconclusive = small, poorly fitted or top-dose-only effect; inactive = no such curve, though single readings can be large or run the other way.

Data on 55 compounds can be found in PubChem BioAssay AID651558 (National Center for Advancing Translational Sciences (NCATS), 2012).
% is set by controls: 0 for no effect and ±100 for the full control effect; potency is the fitted concentration of half-maximal effect.

A short description of this test: qHTS Assay to Find Inhibitors of Chronic Active B-Cell Receptor Signaling: Hit Validation in Primary Screen. Note: nearly all actives have a fitted effect of over 75% in size. The note with it: ABC-DLBCL IkB-luc/CBR ratio luminescence, 4 h; series mostly up to 46.1 µM; activity change, negative = inhibition: at the top concentration. In a few lines:
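TMD8 ABC-DLBCL cells carrying doxycycline-inducible IkBa-green luciferase fusion and free red luciferase, 0.5% FBS, dosed 46 uM–3 nM with doxycycline for 4 h at 37C. Green/red luminescence ratio normalized to basal and 10 uM MG-132.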
`NNC(=O)/C(=C\c1ccco1)NC(=O)c1ccco1`: the “activity change, negative = inhibition” value was -4.29%. Turning to `CCOc1ccc(NC(=S)N(CCc2c(C)[nH]c3ccccc23)Cc2cccnc2)cc1`, the “activity change, negative = inhibition” value is -24%. As for `Cc1ccc(/C(C#N)=C\c2ccc(N3CCOCC3)o2)cc1`, the “activity change, negative = inhibition” value was -22.5%.

On to `CCn1c2ccccc2c2cc(Nc3cc(C)nc4ncnn34)ccc21`, for which the Potency is 16.4 µM (active). Take `CCOC(=S)SCC(=O)Nc1nc(-c2ccc(Br)cc2)cs1`: the Potency was 3.66 µM (active). The same measure, in the same setting: then `CCN(CC)c1ccc2c(c1)OC(N)=C(C#N)C2c1cccnc1` (stereo not given), with 1.03 µM (active). As for `Cc1ccc(S(=O)(=O)Nc2cccc3cccnc23)cc1`, the Potency is 8.2 µM (active). In the case of `O=C(CN1CCCc2ccccc21)N/N=C/c1ccccc1O`, the “activity change, negative = inhibition” value was -0.214%.

Regarding `O=c1cc(-c2ccccc2)[nH]c2ccc(F)cc12`, the Potency was 10.3 µM (active). Consider `Cc1ccc(S(=O)(=O)N(C)C[C@@H]2Oc3ccc(NC(=O)CCC(F)(F)F)cc3CC(=O)N([C@@H](C)CO)C[C@@H]2C)cc1`, for which the Potency is 9.2 µM (active). With `Cc1cc(NC(=O)CSc2nc3ccccc3c(=O)n2C2CCCC2)no1`, the Potency was 4.61 µM (active). Turning to `COc1ccc(C2CC(=O)Oc3cc(OC)c(OC)c(OC)c32)cc1` (stereo not given), the “activity change, negative = inhibition” value is -19.3%. As to `COc1cc(C(=O)N/N=C/C2CC=CCC2)cc(OC)c1OC` (stereo not given), the “activity change, negative = inhibition” value was -7.05%. Turning to `Cc1ccc(C)c(NC(=S)N=Nc2c(O)n(C)c3ccc(S(=O)(=O)N4CCOCC4)cc23)c1`, the “activity change, negative = inhibition” value was 35.1%.

`CCCSc1nc(C)c(C(C)=O)cc1C#N`: the Potency was 16.4 µM (active). `Cc1ccccc1N=Nc1c(C)[nH]n(C(N)=S)c1=O`: the “activity change, negative = inhibition” value was 8.37%. `CC(=O)[C@H]1CC[C@H]2[C@@H]3CCC4=CC(=O)CC[C@]4(C)[C@H]3CC[C@]12C`: the “activity change, negative = inhibition” value was -19.6%.

As for `O=C(CSc1ncn[nH]1)Nc1nnc(-c2ccccc2)s1`, the Potency is 0.231 µM (active). Turning to `C/C(Cl)=C\Cn1c(O)c(N=NC(N)=S)c2cc(Br)ccc21`, the Potency was 14.6 µM (active). Consider `CCOc1ccc2c(c1)OC(c1ccc(OC)cc1)(C(F)(F)F)NC2=O` (stereo not given), for which the Potency is 11.6 µM (active).

Consider `NC(=S)N/N=C\c1ccc(-c2cccc(Cl)c2Cl)o1`, for which the “activity change, negative = inhibition” value is -2.4%. For `Cc1cccc(C)c1NS(=O)(=O)c1ccc(-c2cnc(C3CC3)o2)cc1`, the Potency is 0.291 µM (active). With `COc1cc(OC)cc(C(=O)NCC(=O)Nc2ccc(-c3ccccc3)cc2)c1`, the Potency was 20.6 µM (active). `COc1ccc(C2CC(c3c(O)cc(C)oc3=O)=NCCS2)c(OC)c1` (stereo not given): the Potency is 1.16 µM (active).

Consider `O=S1(=O)[C@H]2C[C@H](CO)O[C@@]2(CO)CN1Cc1ccc(-c2cccc(Cl)c2)cc1`, for which the “activity change, negative = inhibition” value is -24.2%. Consider `CCC1=Nc2cc(C(=O)NCc3ccco3)ccc2Sc2ccccc21`, for which the Potency is 20.6 µM (active). Regarding `Cc1c(CCC(=O)N2CCC[C@H]2C(=O)O)c(=O)oc2cc3oc4c(c3cc12)CCCC4`, the Potency was 23.1 µM (active). Regarding `Cc1[nH]n(C(N)=S)c(=O)c1N=Nc1cccc(Cl)c1`, the “activity change, negative = inhibition” value is -15.4%. Consider `CCOC(=O)Nc1ccc2nc(N3CCCCCC3)sc2c1`, for which the Potency is 20.6 µM (active). On the same count and under the same terms, then `Cc1cc(C)c2nc(SCC(=O)N3CC(=O)Nc4ccccc43)c(C#N)cc2c1`, with 3.66 µM (active). As for `COc1ccc(C2CC(=O)Nc3cc(OC)c(OC)cc32)cc1Br` (stereo not given), the Potency is 20.6 µM (active). Same read-out and setting: then `COc1cc(C(=O)c2cocc2C(=O)c2ccc3c(c2)OCO3)cc(OC)c1OC`, with 14.6 µM (active). As to `CSc1nc(N(C)NC(=O)c2cccc(C)c2)c2ccccc2n1`, the Potency is 1.3 µM (active).

For `CSc1nc(N(C)NC(=O)c2ccc(Cl)cc2)c2ccccc2n1`, the “activity change, negative = inhibition” value is 37.4%. Consider `CCN(CC)c1ccc2c(cc1=O)[C@@H](NC)CCc1cc(OC)c(OC)c(OC)c1-2`, for which the Potency is 5.8 µM (active). As to `O=C(Cc1cccs1)N/N=C/C=C/c1ccco1`, the “activity change, negative = inhibition” value is -17.3%. With `O=C(COC(=O)Cc1ccc(-c2ccccc2)cc1)NCc1ccccc1`, the “activity change, negative = inhibition” value was -6.66%. `CC1CCN(C(=O)CCCOc2cc(=O)n(C)c3ccccc23)CC1`: the Potency was 23.1 µM (active). Turning to `N#CC1=C(S)N(c2ccc(F)cc2)C(c2ccco2)NC1=O` (stereo not given), the “activity change, negative = inhibition” value is 46.1%. For the compound `COC(=O)COc1cccc2c(=O)n(CC(=O)NCc3ccccc3)ccc12`, the Potency is 9.2 µM (active).

As for `O=C(CCCN1C(=O)/C(=C/c2ccccc2OC(F)F)SC1=S)Nc1cccnc1`, the Potency is 7.31 µM (active). In the case of `CCCC(=O)OCCNc1cc(Sc2nccn2C)c2nonc2c1[N+](=O)[O-]`, the Potency was 3.66 µM (active).

Turning to `C=CCNC(=S)N/N=C/c1ccc(C)cc1C`, the “activity change, negative = inhibition” value was -9.31%. For `COc1ccc(/C=N/NC(=O)c2cc3c(OC)ccc(OC)c3[nH]2)cc1O`, the Potency is 2.31 µM (active). Take `COc1ccc(N(CC(=O)NC2CCCC2)C(=O)Cn2nnc(-c3ccc(OC)c(OC)c3)n2)c(OC)c1`: the “activity change, negative = inhibition” value is -8.97%. Turning to `COc1ccccc1CNS(=O)(=O)c1ccc(-c2cnc(C3CC3)o2)cc1`, the Potency was 16.4 µM (active). On to `NC(=O)NC[C@@H]1CC[C@@H](Cc2ccc(-c3ccccc3)cc2)O1`, for which the “activity change, negative = inhibition” value was -10.6%.

Take `COC(=O)CCC(=O)NC(=S)Nc1sc(C)c(C)c1C(N)=O`: the Potency is 4.61 µM (active). Consider `CCOC(=O)COc1cccc2c(=O)n(CC(=O)NCc3ccccc3)ccc12`, for which the “activity change, negative = inhibition” value was 41.5%. On the same count and under the same terms, under `O=C(CN1CCC(NC(=O)Nc2ccc(F)cc2)CC1)Nc1ccccc1[N+](=O)[O-]` stands -17.7%; under `O=C(NC(=S)NC1CCSC1=O)c1cccs1` (stereo not given), -12.7%. For `Cc1[nH]n(C(N)=S)c(=O)c1N=Nc1ccc([N+](=O)[O-])cc1Cl`, the “activity change, negative = inhibition” value was 65.2%. With `COc1cccc(CSc2nc3ccccc3cc2C=O)c1`, the Potency is 2.59 µM (active). In the case of `NNC(=O)c1cc2cc(OC(F)(F)F)ccc2[nH]1`, the “activity change, negative = inhibition” value was 0.4%. The same measure, in the same setting: under `CCc1ccccc1NC(=S)N=Nc1c(O)n(C)c2ccc(S(=O)(=O)N3CCOCC3)cc12` stands 26.3%.
